Results on nine molecules are retold here after PubChem BioAssay (NCI).

Assay in all cases: NCI-60 one-dose screen, 48 h (100 = growth as untreated, 0 = no growth, -100 = all killed)
One assay deals with SR leukemia. Particulars: 10 µM.
The subject of a further assay is RPMI-8226 leukemia. Particulars: 10 µM.
The next assay has as its system OVCAR-8 ovarian. Particulars: 10 µM.
The next assay concerns OVCAR-5 ovarian. Particulars: 10 µM.
A further assay relates to OVCAR-4 ovarian. Particulars: 10 µM.
The test system of another assay is SK-OV-3 ovarian. Particulars: 10 µM.
The test system of a further assay is IGROV1 ovarian. Particulars: 10 µM.
The next assay relates to OVCAR-3 ovarian. Particulars: 10 µM.
The subject of a further assay is HS 578T breast. Particulars: 10 µM.
The subject of a further assay is NCI/ADR-RES ovarian. Particulars: 10 µM.
The next assay concerns T-47D breast. Particulars: 10 µM.
The test system of the next assay is BT-549 breast. Particulars: 10 µM.
In a further assay the test system is MDA-MB-435 melanoma. Particulars: 10 µM.
A further assay deals with SW-620 colon. Particulars: 10 µM.
The test system of a further assay is MCF7 breast.
The next assay deals with HCT-116 colon. Particulars: 10 µM.
The next assay concerns HCC-2998 colon. Particulars: 10 µM.
The next assay has as its system KM12 colon. Particulars: 10 µM.

About 83,000 compounds went through this panel and 20% of them were active in at least one assay; those are over-represented in the sample as a whole.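 Negative percent growth values reflect cell death: -40 means 40% of the cells present at the start died, and -100 means all died.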 Values without a mark were called inactive. Active and inactive are the calls of the source. Rule for the calls: active = growth percent below 10; inactive = the rest.

Take `COc1cc(-c2ccc(NC(=O)NC3CC3)c(OC)c2)ccc1NC(=O)NC1CC1`: the growth with SR leukemia is 1.38% (active); in the assay on RPMI-8226 leukemia, 36.2%; with OVCAR-8 ovarian, 57.9%; with OVCAR-5 ovarian, 101%; in the assay with OVCAR-4 ovarian it was 80.4%; in the assay on SK-OV-3 ovarian it was 75.5%. The growth is 83.8% in the assay with IGROV1 ovarian; 97.3% in the assay on OVCAR-3 ovarian; 81.5% with HS 578T breast; 90.3% with NCI/ADR-RES ovarian; 82.8% with T-47D breast; 89.5% in the assay with BT-549 breast. Further, the growth in the assay on MDA-MB-435 melanoma was 99.4%; in the assay on SW-620 colon, 66.8%; with MCF7 breast (10 µM unless noted), 72.4%; with HCT-116 colon it was 36.9%; with HCC-2998 colon it was 68.2%.

`CC1(C)OC(=O)C(c2ccsc2)C(=O)O1`: the growth was 103% in the assay with SR leukemia; 103% in the assay on RPMI-8226 leukemia; 109% in the assay on OVCAR-8 ovarian; 105% in the assay with OVCAR-5 ovarian; 102% in the assay with OVCAR-4 ovarian; 106% in the assay on SK-OV-3 ovarian. Besides, the growth in the assay on IGROV1 ovarian was 103%; with OVCAR-3 ovarian it was 106%; with HS 578T breast, 99%; in the assay with NCI/ADR-RES ovarian it was 97.7%; in the assay with T-47D breast, 90.4%; in the assay with BT-549 breast, 124%. Moreover, the growth in the assay with MDA-MB-435 melanoma was 101%; in the assay with SW-620 colon it was 108%; in the assay with MCF7 breast (10 µM unless noted), 104%; in the assay with HCT-116 colon it was 92.1%; with HCC-2998 colon it was 107%; in the assay with KM12 colon, 102%.

For `S=C(Nc1ccccc1)N1CCCCC1`, the growth is 105% with SR leukemia; 110% in the assay with RPMI-8226 leukemia; 99.4% in the assay with OVCAR-8 ovarian; 90.1% in the assay on OVCAR-5 ovarian; 111% in the assay with OVCAR-4 ovarian; 107% in the assay with SK-OV-3 ovarian. The growth is 100% with IGROV1 ovarian; 110% in the assay with OVCAR-3 ovarian; 102% in the assay with HS 578T breast; 107% with NCI/ADR-RES ovarian; 89.3% in the assay with T-47D breast; 112% in the assay with BT-549 breast. Further, the growth was 110% in the assay with MDA-MB-435 melanoma; 106% in the assay on SW-620 colon; 93.2% in the assay on MCF7 breast (10 µM unless noted); 92.3% in the assay on HCT-116 colon; 101% in the assay on HCC-2998 colon; 105% in the assay on KM12 colon.

Turning to `CCOc1ccc(I)cc1`, the growth is 114% in the assay on SR leukemia; 131% with RPMI-8226 leukemia; 96.7% with OVCAR-8 ovarian; 94% with OVCAR-5 ovarian; 109% in the assay with OVCAR-4 ovarian; 110% with SK-OV-3 ovarian. For the same molecule, the growth was 117% in the assay with IGROV1 ovarian; 116% with OVCAR-3 ovarian; 111% in the assay with HS 578T breast; 101% with NCI/ADR-RES ovarian; 114% with T-47D breast; 116% with BT-549 breast. Also, the growth with MDA-MB-435 melanoma is 112%; in the assay with SW-620 colon it was 105%; in the assay on MCF7 breast (10 µM unless noted), 98.2%; in the assay with HCT-116 colon, 102%; with HCC-2998 colon, 106%; in the assay with KM12 colon, 95.2%.

Consider `O=[N+]([O-])c1ccc(/C=C/C=C/c2ccccc2)c(Cl)c1`, for which the growth in the assay on SR leukemia was 95.2%; in the assay with RPMI-8226 leukemia, 87.6%; with OVCAR-8 ovarian, 98.8%; in the assay on OVCAR-5 ovarian, 102%; in the assay with OVCAR-4 ovarian, 82.5%; with SK-OV-3 ovarian it was 98.8%. Also, the growth in the assay on IGROV1 ovarian was 88%; in the assay with OVCAR-3 ovarian it was 105%; in the assay with HS 578T breast, 87.7%; in the assay with NCI/ADR-RES ovarian it was 108%; in the assay with T-47D breast it was 74.3%; with BT-549 breast it was 102%. Besides, the growth in the assay on MDA-MB-435 melanoma is 99.5%; with SW-620 colon, 98.1%; in the assay on MCF7 breast (10 µM unless noted) it was 74.2%; in the assay with HCT-116 colon it was 76.6%; in the assay with HCC-2998 colon, 97.3%; in the assay with KM12 colon, 94.5%.

In the case of `COc1cc2nn(-c3ccccc3N)nc2cc1OC`, the growth was 111% in the assay on SR leukemia; 100% with RPMI-8226 leukemia; 97.1% with OVCAR-8 ovarian; 99.6% in the assay with OVCAR-5 ovarian; 97.7% in the assay on OVCAR-4 ovarian; 102% with SK-OV-3 ovarian. For the same molecule, the growth was 89% with IGROV1 ovarian; 112% in the assay with OVCAR-3 ovarian; 92.6% in the assay with HS 578T breast; 97.9% in the assay with NCI/ADR-RES ovarian; 93.6% in the assay on T-47D breast; 81.3% in the assay on BT-549 breast. Besides, the growth was 96.8% in the assay on MDA-MB-435 melanoma; 105% in the assay with SW-620 colon; 90.7% in the assay on MCF7 breast (10 µM unless noted); 103% in the assay with HCT-116 colon; 95.8% with HCC-2998 colon; 103% in the assay on KM12 colon.

Take `CCCOC(=O)C(O)c1ccccc1` (configuration not stated): the growth is 107% with SR leukemia; 118% in the assay on RPMI-8226 leukemia; 114% with OVCAR-8 ovarian; 94.9% with OVCAR-5 ovarian; 119% with OVCAR-4 ovarian; 107% in the assay with SK-OV-3 ovarian. The growth in the assay on IGROV1 ovarian was 117%; with OVCAR-3 ovarian, 106%; with HS 578T breast it was 104%; with NCI/ADR-RES ovarian, 109%; in the assay on T-47D breast it was 104%; in the assay with BT-549 breast, 103%. The growth in the assay on MDA-MB-435 melanoma is 111%; in the assay with SW-620 colon it was 102%; in the assay on MCF7 breast (10 µM unless noted) it was 98.3%; with HCT-116 colon it was 97.8%; in the assay on HCC-2998 colon, 110%; with KM12 colon, 101%.

`CN(C)/N=C/c1ccccc1O`: the growth with SR leukemia is 97.9%; with RPMI-8226 leukemia, 113%; in the assay with OVCAR-8 ovarian it was 91.3%; with OVCAR-5 ovarian it was 89.9%; in the assay with OVCAR-4 ovarian, 100%; with SK-OV-3 ovarian, 105%. The growth in the assay on IGROV1 ovarian is 102%; in the assay on OVCAR-3 ovarian it was 110%; in the assay on HS 578T breast, 99.7%; with NCI/ADR-RES ovarian it was 115%; with T-47D breast, 98.6%; in the assay with BT-549 breast, 97.5%. Further, the growth was 107% in the assay on MDA-MB-435 melanoma; 100% in the assay with SW-620 colon; 106% with MCF7 breast (10 µM unless noted); 94.6% in the assay with HCT-116 colon; 117% with HCC-2998 colon; 107% in the assay on KM12 colon.

As to `C=C1CC/C=C(\C)C(=O)C[C@@H]2[C@@H]1CC2(C)C`, the growth in the assay on SR leukemia is 95.7%; in the assay with RPMI-8226 leukemia, 68.3%; in the assay with OVCAR-8 ovarian, 98.1%; with OVCAR-5 ovarian, 108%; with OVCAR-4 ovarian it was 110%; in the assay with SK-OV-3 ovarian it was 101%. Besides, the growth with IGROV1 ovarian is 11.4%; with OVCAR-3 ovarian, 96.7%; in the assay on HS 578T breast it was 122%; in the assay on NCI/ADR-RES ovarian, 115%; with T-47D breast, 94.6%; in the assay on BT-549 breast, 105%. The growth is 115% in the assay with MDA-MB-435 melanoma; 119% with SW-620 colon; 101% in the assay with MCF7 breast (10 µM); -72% (active) in the assay with MCF7 breast (100 µM); 99.9% with HCT-116 colon; 98.1% in the assay with HCC-2998 colon. Moreover, the growth with KM12 colon was 109%.
